Experimental data reported in PubChem BioAssay.
Calls of active or inactive are those of the source. Unless noted, no rule for the calls is given here.

Experiments:
[1] = system: XIP peptide (Xip251-270) binding; experiment: XIP fragment 251-270 binding compounds – biochemical, small-molecule microarray, fluorescence 635/667 nm, 0.1 µg/mL protein, primary screen (AID 1182); details: fluorescent protein binding, 635 nm, higher = more signal, called active from +8 up or from −8 down
XIP peptide (Xip251-270) = experiment: compounds binding XIP fragment 251-270 – biochemical, small-molecule microarray, fluorescence 635/667 nm, 0.5 µg/mL protein, primary screen (AID 1183); details: fluorescence 635 nm, higher = more signal
[2] = blood-stage malaria parasite viability loss – strain 3D7, DAPI fluorescence, 100 nL, primary screen (AID 1184);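 also: parasites grown inside human red blood cells in medium with human serum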; details: P. falciparum 3D7 growth, 3 d, higher = more signal
[3] = target: Homeobox protein Hox-A13 (Mus musculus) (UniProt Q62424); experiment: disruptors of Hoxa13 oligonucleotide interaction – biochemical, fluorescence polarization, labeled oligonucleotide, primary screen (AID 1185); details: Hoxa13:DNA binding, 15 min, higher = more signal, called active from +8 up or from −8 down
[4] = blockers of DNA damage checkpoint Chk1 activation – imaging, HeLa, hydroxyurea, phospho-Chk1 antibody, percent positive cells, primary screen (AID 1186); details: hydroxyurea-induced phospho-Chk1 immunofluorescence imaging, higher = more signal
[5] = blockers of DNA damage checkpoint Chk1 activation – imaging, HeLa, hydroxyurea, phospho-Chk1 nuclear intensity, primary screen (AID 1187); details: hydroxyurea-induced phospho-Chk1 immunofluorescence imaging, higher = more signal

Sequence of Homeobox protein Hox-A13 (Mus musculus) (Q62424 whole entry, looked up): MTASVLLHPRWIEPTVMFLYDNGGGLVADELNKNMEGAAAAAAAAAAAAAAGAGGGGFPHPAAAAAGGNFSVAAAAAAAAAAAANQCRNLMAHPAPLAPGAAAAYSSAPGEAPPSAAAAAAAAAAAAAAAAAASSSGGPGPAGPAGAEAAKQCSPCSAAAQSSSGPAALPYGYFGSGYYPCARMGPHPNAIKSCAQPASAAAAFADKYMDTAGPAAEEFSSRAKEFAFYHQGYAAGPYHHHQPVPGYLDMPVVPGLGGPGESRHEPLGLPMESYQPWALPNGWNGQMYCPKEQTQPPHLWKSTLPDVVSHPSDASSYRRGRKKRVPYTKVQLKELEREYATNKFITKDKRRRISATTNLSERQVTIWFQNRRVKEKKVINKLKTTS

SMILES | composite z-score [1] | composite z-score (XIP peptide (Xip251-270)) | z-score [2] | z-score [3] | z-score [4] | z-score [5]
NCCCCCNC(=O)[C@@H]1C[C@@H]2C(=O)NCC(=O)N2[C@@H]1c1cccc(OCCO)c1 | 0.318 (inactive) | 0.782 | -1.28 | -1.43 (inactive) | 0.518 (inactive) | 0.503 (inactive)
O=C1C=C(c2ccccc2)C(=O)c2ccc([C@H]3Oc4ccccc4S(=O)(=O)N4CCC[C@@H]34)cc21 | -0.668 (inactive) | 0.468 | -3.17 | -3.05 (inactive) | 0.808 (inactive) | 0.885 (inactive)
COc1ccc([Si](C)(C)[C@H]2[C@H](CC(=O)N(CCO)Cc3ccccc3)O[C@@]3(C(=O)N(Cc4cccc(N5CCOC5=O)c4)c4ccccc43)[C@@H]2C)cc1 | 0.114 (inactive) | 0.77 | -2.69 | -2.33 (inactive) | -0.178 (inactive) | -0.157 (inactive)
Cc1ccc(S[C@]2(C(=O)O)CC(=O)N(Cc3cc(C(F)(F)F)cc(C(F)(F)F)c3)[C@@H]2c2ccc(CO)cc2)cc1 | -0.287 (inactive) | -1.25 | 0.777 | -3.18 (inactive) | 0.0261 (inactive) | -0.641 (inactive)
CC(=O)c1ccc(C(O)C2C=CC3C(=O)N(c4ccccc4)C(=O)C3N2Nc2ccc(C#N)cc2)cc1 (stereo not drawn) | -0.305 (inactive) | 0.441 | 0.981 | -4.75 (inactive) | 0.293 (inactive) | -0.211 (inactive)
CN(C)c1ccc(C(O)C2C=CC3C(=O)N(c4ccccc4)C(=O)C3N2Nc2ccc([N+](=O)[O-])cc2)cc1 (stereo not drawn) | -0.0383 (inactive) | 0.648 | -0.704 | -5.57 (inactive) | 0.55 (inactive) | -0.576 (inactive)
COC(=O)c1nc2oc1CC[C@@H](CO)NC(=O)N(C)Cc1cnnn1C[C@H](Cc1ccccc1)NC2=O | 0.618 (inactive) | 0.944 | 1.06 | -0.449 (inactive) | -0.517 (inactive) | -0.393 (inactive)
COC(=O)c1ccc([C@H](NC(=O)c2ccco2)[C@]2(C)C[C@H]2C2CCCCC2)cc1 | -0.235 (inactive) | -0.727 | -0.414 | -2.66 (inactive) | 0.089 (inactive) | -0.229 (inactive)
COC(=O)[C@@]1(Cc2ccc(F)cc2)[C@H]2c3cc(C(=O)N(C)C)n(CCc4ccc(O)c(OC)c4)c3C[C@H]2CN1C(=O)c1ccccc1 | -0.327 (inactive) | -0.277 | 0.845 | -0.562 (inactive) | -0.47 (inactive) | -0.964 (inactive)
COCCOC(=O)N1C(=O)[C@@]2(c3cc(C#CC4=CCCCC4)ccc31)[C@H](c1ccc(OCCO)cc1)N1[C@H](c3ccccc3)[C@H](c3ccccc3)OC(=O)[C@H]1[C@@H]2C(=O)N1CCN(c2ncccn2)CC1 | 0.975 (inactive) | 0.278 | -2.19 | 2.06 (inactive) | 0.313 (inactive) | 0.448 (inactive)
CC(C)Cc1ccc(CN2CC[C@@H](NC(=O)Nc3ccccc3)C2)cc1 | -0.243 (inactive) | -0.238 | -1.51 | 0.339 (inactive) | 0.146 (inactive) | 0.459 (inactive)
COC(=O)[C@@]1(Cc2ccc(OC)cc2)[C@H]2c3cc(C(=O)N4CCCC4)n(Cc4cccc5ccccc45)c3C[C@H]2CN1C(=O)c1ccccc1 | 0.0014 (inactive) | 0.658 | -1.58 | -1.44 (inactive) | -0.491 (inactive) | -0.684 (inactive)
COc1ccc([Si](C)(C)[C@@H]2[C@@H](CC(=O)N(CCO)Cc3ccccc3)O[C@]3(C(=O)N(Cc4cccc(N5CCOC5=O)c4)c4ccccc43)[C@H]2C)cc1 | 1.18 (inactive) | 0.799 | -2.16 | -2.52 (inactive) | 0.437 (inactive) | -0.0407 (inactive)
COCCCNC(=O)[C@@]1(Cc2ccccc2CN=[N+]=[N-])N=C(c2ccc(OCCCO)cc2)O[C@H]1c1ccccc1 | 1.38 (inactive) | 0.789 | -2.37 | -6.47 (inactive) | -0.371 (inactive) | -0.349 (inactive)
[N-]=[N+]=NCc1ccccc1[C@H]1OC(c2ccc(OCCCO)cc2)=N[C@@]1(CCS(=O)(=O)c1ccccc1)C(=O)N1CCCCC1 | 0.447 (inactive) | 0.757 | -2.46 | -3.76 (inactive) | -0.0013 (inactive) | -0.0087 (inactive)
C=C(/C(=C/C[C@H](OC(=O)c1ccncc1)c1ccc(CO)o1)c1cc(C(=O)OC)ccc1OC)C(C)C | 0.0474 (inactive) | 0.554 | -0.114 | -5.26 (inactive) | -0.291 (inactive) | -0.218 (inactive)
O=C(NCC(F)(F)F)[C@@H]1c2ccccc2C(=O)N(Cc2ccc(OC(F)(F)F)cc2)[C@H]1c1ccc(CO)cc1 | 0.21 (inactive) | 0.235 | -0.828 | -3.13 (inactive) | -0.263 (inactive) | -0.383 (inactive)

SMILES | composite z-score [1] | composite z-score (XIP peptide (Xip251-270)) | z-score [2] | z-score [3] | z-score [4] | z-score [5]
[N-]=[N+]=Nc1ccccc1[C@H]1OC(c2ccc(OCCCO)cc2)=N[C@@]1(CCS(=O)(=O)c1ccccc1)C(=O)NCCN1CCOCC1 | 0.345 (inactive) | 0.868 | -2.52 | -5.15 (inactive) | 0.392 (inactive) | 0.812 (inactive)
CCOC(=O)C[C@H]1[C@H](OC(=O)Cc2ccc3c(c2)OCO3)[C@@H](NC(=O)CC(C)C)c2cc(OCCCO)ccc2N1C(=O)Cc1ccc(OC)cc1 | -0.107 (inactive) | -0.311 | 0.0373 | -3.35 (inactive) | -0.839 (inactive) | -0.401 (inactive)
O=C1N(Cc2ccccc2)Cc2ccccc2[C@@H]2OC(c3ccc(OCCCO)cc3)=N[C@]12CCS(=O)(=O)c1ccccc1 | 0.0667 (inactive) | 0.736 | -2.17 | 0.722 (inactive) | -0.0608 (inactive) | 0.268 (inactive)
COC(=O)c1c2oc(c1C(=O)OC)C(=O)N(Cc1ccccc1)Cc1cn(nn1)C[C@H](Cc1ccccc1)NC(=O)N[C@H](CO)CC2 | -0.255 (inactive) | -0.057 | -0.886 | -4.5 (inactive) | -0.962 (inactive) | -0.745 (inactive)
COC(=O)C1=CC(CCCO)=CC(C2CC2)N(C)C=C1C(=O)OC (stereo not drawn) | 0.473 (inactive) | 0.16 | 0.493 | -6.16 (inactive) | -0.68 (inactive) | -1.04 (inactive)
COC(=O)[C@@]1(Cc2ccc(F)cc2)[C@H]2c3cc(C(=O)N4CCCC4)n(CCc4ccc(O)c(O)c4)c3C[C@H]2CN1C(=O)c1ccccc1 | 1.19 (inactive) | -0.892 | -1.47 | -4.67 (inactive) | 0.333 (inactive) | 0.303 (inactive)
COCCCNC(=O)[C@]1(CCS(=O)(=O)c2ccccc2)N=C(c2ccc(OCCCO)cc2)O[C@@H]1c1ccccc1N=[N+]=[N-] | 1.26 (inactive) | 0.731 | -2.4 | -3.71 (inactive) | -0.198 (inactive) | -0.266 (inactive)
C=CCNC(=O)[C@@H]1[C@H]2C(=O)O[C@H](c3ccccc3)[C@H](c3ccccc3)N2[C@H](c2ccc(O)cc2)[C@@]12C(=O)N(C(=O)OCCOC)c1ccc(C#CC3(O)CCCCCC3)cc12 | 0.0275 (inactive) | 0.557 | 0.359 | 0.16 (inactive) | -0.209 (inactive) | -0.468 (inactive)
O=C(NCC(F)(F)F)[C@@H]1c2ccccc2C(=O)N(Cc2cc(F)cc(C(F)(F)F)c2)[C@H]1c1ccc(CO)cc1 | 0.0811 (inactive) | 0.663 | -1.25 | -2.64 (inactive) | -0.0626 (inactive) | -0.205 (inactive)
C=CCOC(=O)[C@H]1[C@@H]2C(=O)O[C@@H](c3ccccc3)[C@@H](c3ccccc3)N2[C@@H](c2ccc(OCCOC(=O)[C@@H]3C[C@@H]4C(=O)N5CCC[C@H]5C(=O)N4[C@@H]3c3ccc(O)cc3)cc2)[C@]12C(=O)Nc1ccc(I)cc12 | 0.773 (inactive) | 0.787 | -1.64 | 2.54 (inactive) | 0.651 (inactive) | 0.571 (inactive)
CN(C)CCCCNC(=O)[C@@H]1C[C@@H]2C(=O)N[C@@H](Cc3ccccc3)C(=O)N2[C@@H]1c1cccc(OCCO)c1 | 0.096 (inactive) | 0.762 | 0.0546 | -3.94 (inactive) | -1.08 (inactive) | -0.295 (inactive)
C[C@]1(C(=O)NC2CC2)c2ccccc2C(=O)N(Cc2ccccc2)[C@H]1c1ccc(CO)cc1 | -0.0942 (inactive) | -0.227 | -1.62 | -1.31 (inactive) | -0.483 (inactive) | -0.567 (inactive)
CCCCCCc1nc(-c2cc(C)c(OC)c(C)c2)c(C)c2c1[Si](C(C)C)(C(C)C)OC2 | -0.31 (inactive) | -0.306 | -2.23 | -0.241 (inactive) | 0.0933 (inactive) | 0.149 (inactive)
O=C1OCC=C[C@H]2OC34C=CCN(Cc5ccccc5)C(=O)[C@H]3N(CCCCCCO)C(=O)[C@@H]4[C@@H]12 (stereo partly drawn) | 1.49 (inactive) | 0.295 | -1.16 | -4.53 (inactive) | -0.584 (inactive) | -0.232 (inactive)
N#Cc1ccc(NN2C(C(O)c3ccc(F)cc3)C=CC3C(=O)N(c4ccccc4)C(=O)C32)cc1 (stereo not drawn) | 0.536 (inactive) | 0.634 | -0.573 | -0.0009 (inactive) | -0.0909 (inactive) | -0.0009 (inactive)
COc1ccc(CCNC(=O)[C@@]2(Sc3ccc(C)cc3)CC(=O)N(C3Cc4ccccc4C3)[C@@H]2c2ccc(CO)cc2)cc1 | 0.984 (inactive) | 0.703 | -1.89 | 0.563 (inactive) | -0.341 (inactive) | -0.452 (inactive)
